Only some compounds are listed: those with a hit (about 3.8% of all), similar ones and a draw of the others.
pCIP destab = lowers stability of the mouse p/CIP coactivator protein | Q05BA5 | F442A p/CIP-EGFP cells, EGFP fluorescence, 16 h | decrease of EGFP signal, % at 10 µM | 290,000 compounds, 0.01% hits;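 active = EGFP signal decrease of at least 30% at 10 µM or well 3 SD below plate mean, unless failing retest; inactive = the rest, including hits failing retest or dose response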
Target sequence (Q05BA5 1-1403): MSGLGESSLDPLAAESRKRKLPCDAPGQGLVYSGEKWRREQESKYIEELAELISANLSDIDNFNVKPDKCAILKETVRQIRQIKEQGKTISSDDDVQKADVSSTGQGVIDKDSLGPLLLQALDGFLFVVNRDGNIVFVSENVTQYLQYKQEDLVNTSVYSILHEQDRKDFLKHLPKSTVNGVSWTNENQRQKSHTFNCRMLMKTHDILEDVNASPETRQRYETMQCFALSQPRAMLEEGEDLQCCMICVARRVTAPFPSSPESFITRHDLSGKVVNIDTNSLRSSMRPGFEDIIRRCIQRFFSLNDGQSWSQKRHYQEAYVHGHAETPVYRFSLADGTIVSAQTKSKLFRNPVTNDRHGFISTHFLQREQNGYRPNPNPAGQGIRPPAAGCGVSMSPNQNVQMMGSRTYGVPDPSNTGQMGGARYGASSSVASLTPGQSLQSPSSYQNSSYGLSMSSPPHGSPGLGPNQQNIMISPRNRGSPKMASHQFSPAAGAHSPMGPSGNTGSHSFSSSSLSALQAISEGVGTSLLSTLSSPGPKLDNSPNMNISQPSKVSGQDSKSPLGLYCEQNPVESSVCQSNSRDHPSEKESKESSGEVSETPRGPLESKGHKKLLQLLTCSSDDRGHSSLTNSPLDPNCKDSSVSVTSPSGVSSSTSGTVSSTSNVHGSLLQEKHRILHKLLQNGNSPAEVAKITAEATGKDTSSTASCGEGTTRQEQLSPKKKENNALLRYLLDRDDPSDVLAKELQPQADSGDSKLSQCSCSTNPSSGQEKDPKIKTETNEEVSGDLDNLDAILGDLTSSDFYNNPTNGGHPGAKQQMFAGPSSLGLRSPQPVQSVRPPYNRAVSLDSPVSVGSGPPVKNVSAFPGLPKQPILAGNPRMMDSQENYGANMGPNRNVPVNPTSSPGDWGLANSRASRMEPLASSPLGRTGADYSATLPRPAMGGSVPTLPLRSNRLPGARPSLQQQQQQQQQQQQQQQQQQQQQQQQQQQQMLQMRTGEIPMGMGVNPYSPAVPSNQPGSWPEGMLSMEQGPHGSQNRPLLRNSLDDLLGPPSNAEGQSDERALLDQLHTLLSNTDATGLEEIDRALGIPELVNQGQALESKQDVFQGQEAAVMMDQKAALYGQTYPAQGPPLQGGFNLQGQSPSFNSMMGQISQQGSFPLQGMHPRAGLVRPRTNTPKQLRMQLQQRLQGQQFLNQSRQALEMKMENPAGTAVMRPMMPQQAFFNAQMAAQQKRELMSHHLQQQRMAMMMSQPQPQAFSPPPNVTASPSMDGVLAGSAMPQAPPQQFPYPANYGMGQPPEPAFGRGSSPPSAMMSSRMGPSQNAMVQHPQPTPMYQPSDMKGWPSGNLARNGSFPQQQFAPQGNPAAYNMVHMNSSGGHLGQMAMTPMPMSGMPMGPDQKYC
HSF1 activator = increases HSF-1 driven luciferase reporter signal. activation, % at 9 µM. AID 504408. NIH3T3-HGL HSF-1 luciferase reporter, MG132, 8 h; 100% = twice DMSO control signal. 300,000 compounds, 1.7% hits;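 active = mean replicate activation of at least 50% with a set share of replicates each reaching 50%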;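 also: 0% = median of the neutral control wells and 100% = twice that signal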
NALP1 yeast inh = NALP1 inhibition; S. cerevisiae NALP1/ASC/caspase-1 growth, X-gal OD620, 72 h; inhibition, % at 10 µM; 280,000 compounds, 0.61% hits; AID 2071; in the data active = inhibition mostly above about 24%, no sharp cut-off; inactive = mostly below about 32%
HSP90 refold inh = blocks HSP90-mediated luciferase refolding in reticulocyte lysate; Rabbit reticulocyte lysate, luciferase refolding luminescence, 3 h; inhibition, % at 5.6 µM; 290,000 compounds, 0.91% hits; AID 1789;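 active = inhibition above the screen-wide mean plus 3 SD, computed separately per campaign, cut at about 16% in these data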;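 also: 0% = DMSO wells and 100% = 60 µM geldanamycin wells; inhibitors lower the luminescence because luciferase stays unfolded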
HSF1 inh = HSF1 inhibition; NIH3T3-HGL HSE-luciferase, MG132-induced, luminescence 8 h; stronger effect = lower value; activity change, negative = inhibition, % at 7.5 µM (by protocol); 300,000 compounds, 0.77% hits; AID 2098;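 active = more than half of replicate wells show activity change below -50%, luminescence cut by over half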;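 also: luciferase reports HSF-1 transcriptional activity via heat shock element; 0% = median of DMSO wells and -100% = zero luminescence signal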
Hsp70 act = switches on Hsp70 transcription; HeLa Hsp70 promoter luciferase reporter, luminescence; scaled: vehicle 0, proteasome-inhibitor control 100%; activation, % at 10 µM; 200,000 compounds, 0.04% hits; AID 1203;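 active = activation above the mean across all tested compounds plus 3 SD, cutoff set per campaign, cut at about 5.5% in these data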;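 also: 100% = MG132 at 30 µM as the positive control and 0% = DMSO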
* marks the source's active call; other numbers are inactive results; u = inconclusive; x = not tested or not shown.

SMILES | pCIP destab | HSF1 activator | NALP1 yeast inh | HSP90 refold inh | HSF1 inh | Hsp70 act
O=C(CN1CCOCC1)Nc1ccc(NC(=O)c2ccccc2F)cc1 | 0.6 | -0.9 | 4.2 | -0.3 | 7.1 | x
Cc1ccc(C=Nc2ccccc2C(N)=O)cc1 | -14.0 | 66.0* | -22.6 | 1.5 | 54.9 | -0.1
N#CCCn1cc(C(=O)N2CCOCC2)c(-c2ccc3c(c2)OCCO3)n1 | -2.6 | 8.2 | 0.5 | -1.1 | -0.1 | 0.5
COc1cc(OC)cc(C(=O)Oc2ccc(/C=N/Nc3nc4ccccc4s3)cc2OC)c1 | 0.5 | 82.4* | 7.1 | 7.1 | 39.8 | 0.1
CCOC(=O)c1ccc(NC(=O)CC2COc3ccccc3O2)cc1 (stereo not drawn) | 1.6 | -84.7 | 16.5 | 1.1 | -80.8* | -0.1
C#C[C@]1(O)CC[C@H]2[C@@H]3CCc4cc(O)ccc4[C@H]3CC[C@@]21C | -7.9 | 14.6 | 49.3* | 7.6 | 12.3 | -0.2
COc1ccc(CNS(=O)(=O)c2ccc(-c3ccc(=O)[nH]n3)o2)cc1 | -18.5 | -4.3 | 8.5 | 4.8 | -7.6 | x
O=C(O)c1ccc(CN2C(=O)c3cccc4c([N+](=O)[O-])ccc(c34)C2=O)cc1 | -260.8 | -82.0 | 4.8 | 4.2 | -83.5* | x
C/C(CC(=O)Nc1ccc(Cl)cc1C(F)(F)F)=N\NC(=O)c1cccs1 | 2.7 | 64.6* | x | 0.6 | 29.4 | x
O=C(Nc1ccc(S(=O)(=O)N2CCOCC2)cc1)c1ccc(Br)o1 | 6.3 | 59.0* | 7.6 | -0.5 | 11.6 | -0.3
CCCNCC1COc2ccccc2O1 (stereo not drawn) | 11.4 | 4.7 | 45.4 | -4.5 | -0.6 | 0.0
CCOP(=O)(OCC)c1nc(-c2ccccc2Cl)oc1N1CCOCC1 | -6.6 | 4.8 | -8.7 | 4.1 | -3.7 | -0.3
O=C(O)Cn1c(-c2ccccc2)cc2ccccc21 | -0.5 | 0.5 | 13.7 | -2.2 | -2.7 | x
CC1Cc2ccccc2N1C(=O)CSc1ccccc1 (stereo not drawn) | 1.5 | 26.1 | 1.9 | -6.8 | 29.3 | 0.2
NC(=O)c1ccccc1NC(=O)/C=C/C(=O)O | -15.7 | u | -6.7 | -4.1 | 25.4 | -0.2
COc1ccc(NC(=O)CN2CCCC2)cc1 | 1.8 | -1.4 | 22.6 | -0.9 | 1.8 | x
c1ccc(CN2CCN(CCOCCOc3cccc4ccccc34)CC2)cc1 | -7.7 | 4.6 | 37.6* | 2.6 | 3.0 | 0.0
COc1ccc(/C=C/C(O)=C2/C(=O)N(C)C3(C)CC2c2ccccc2O3)cc1 (stereo not drawn) | -8.7 | 64.6* | 14.3 | 1.8 | 22.1 | -0.1
CCOc1ccc(C(Nc2cccnc2)c2cc(Cl)c3cccnc3c2O)cc1 (stereo not drawn) | -7.8 | -20.6 | 44.4* | 7.4 | -24.4 | -0.5
O=C(c1n[nH]c2ccccc12)N1CCOCC1 | -13.2 | 2.2 | 4.0 | -1.4 | -3.9 | -0.1
CNC(=O)N/N=C(\N)c1ccccn1 | -5.1 | x | -0.3 | -1.3 | x | x
CCOC(=S)SCC(=O)Nc1nc(-c2ccccc2)cs1 | -2.7 | 66.6* | 30.1 | 4.3 | 34.6 | -0.1
CN1N=C2c3ccccc3CCC2C1c1ccc(C(F)(F)F)cc1 (stereo not drawn) | -9.8 | -60.1 | x | 1.9 | -57.6* | x
COc1ccc(-c2nc(-c3ccncc3)no2)cc1 | -5.8 | 54.0* | 0.1 | 21.2* | 27.2 | x
CC(C)NC(=O)CN(C(=O)CCC(=O)Nc1nccs1)c1ccc2c(c1)OCO2 | 10.2 | 65.7* | -0.9 | -3.0 | 21.5 | x
SMILES | pCIP destab | HSF1 activator | NALP1 yeast inh | HSP90 refold inh | HSF1 inh | Hsp70 act
COc1ccccc1CN1CC(C(=O)NCCN2CCNC2=O)CCC1=O (stereo not drawn) | 0.8 | -79.3 | 24.2 | -4.5 | -72.7* | x
Cc1c(CC(=O)O)c(=O)oc2c(C)c(OCc3nn[nH]n3)ccc12 | -3.8 | -8.9 | 37.4* | 6.1 | -2.6 | x
Cc1nn(C)c(C(=O)NNC(=O)NC2CCCCC2)c1Cl | -3.0 | -15.2 | 2.6 | -0.7 | -1.4 | x
Cn1ccnc1SCC(=O)N(C1CCCCC1)C1CCCCC1 | -13.9 | -75.0 | 10.8 | 0.0 | -68.3* | -0.1
CN(Cc1cccs1)C(=O)c1ccc(S(=O)(=O)N2CCCCC2)cc1 | -5.0 | 16.3 | -2.3 | -0.8 | 8.7 | x
O=C(O)c1ccc(-c2ccc(/C=c3/sc4nc5ccccc5n4c3=O)o2)cc1Cl | -20.4 | -1.0 | 3.4 | 2.1 | -4.8 | x
CC(C)Oc1ccc(C(=O)NC(=S)N2CCOCC2)cc1 | 2.1 | -19.0 | 26.8 | 1.1 | -22.0 | -0.2
O=C1C(Cc2ccc3[nH]ccc3c2)NC(=S)N1c1ccccc1 (stereo not drawn) | -16.3 | 1.1 | 19.7 | 6.5 | -1.2 | x
Cc1ccc(Nc2nc3ccccc3s2)c(C)c1 | -5.0 | 66.1* | 35.2 | 3.4 | 10.8 | -0.2
Cc1[nH]n(-c2ccccc2)c(=O)c1C(C[N+](=O)[O-])c1ccc(Cl)cc1 (stereo not drawn) | -21.0 | 132.7* | 107.8* | -3.2 | 110.7 | 0.0
CCN1CCN(c2ccc(NC(=O)c3ccc(Br)o3)cc2)CC1 | 3.2 | 55.7* | 14.6 | -0.6 | 13.7 | x
COc1ccc(-c2nc(-c3ccccc3)c(-c3cccs3)[nH]2)cc1OC | -9.5 | 51.5* | 14.1 | 1.1 | 16.2 | -0.3
N#Cc1ccc(S(=O)(=O)NCC(=O)OCC(=O)N2CCCC2=O)cc1 | x | 4.2 | x | x | -3.7 | x
COCCCn1c(C(=O)NC2CCCCC2C)cc2c(=O)n3cccc(C)c3nc21 (stereo not drawn) | -8.6 | 70.5* | 32.4 | -4.2 | 39.0 | x
O=C(Nc1ccc(F)cc1)c1ccc2c(=O)n(CC3CCCO3)c(=S)[nH]c2c1 (stereo not drawn) | -22.2 | -8.4 | 10.9 | -3.3 | -5.4 | x
CCN(Cc1ccccc1)C(=O)C1CCN(Cc2ccc(SC)cc2)CC1 | 0.3 | -10.8 | 6.3 | -2.1 | -1.2 | -0.3
CCn1c(C(=O)OC)cc2c1ccn2-c1ccc(F)cc1 | -4.2 | 51.9* | 1.8 | -3.3 | 39.9 | 0.1
CCCNC(=O)C1CCN(S(=O)(=O)c2ccc3[nH]c(=O)ccc3c2)CC1 | -4.7 | 11.6 | 13.9 | 35.5* | -1.5 | x
C/C(=N/OCc1ccc(Br)cc1)c1ccccn1 | -3.6 | 84.0* | -9.7 | -1.6 | 22.4 | 0.2
CCOC(=O)Cn1nc(-c2ccc(Cl)cc2)cc1N | -3.6 | 0.0 | 15.1 | 6.8 | 3.9 | 0.1
COc1ccc(NC(=S)N/N=C/c2ccc(F)cc2)cc1OC | -5.8 | 54.7* | 13.5 | 2.7 | 48.0 | 0.3
Cc1ccc(NC2=NC3(CCCCC3)N=C(N)N2)c(C)c1 | 40.8 | 0.2 | 6.5 | 1.4 | -10.8 | 0.0
COc1ccc(C(=O)CCC(=O)Nc2cccnc2)cc1 | -11.3 | -3.9 | -4.1 | -3.6 | -4.1 | 0.1

Assay outcomes: PubChem, several laboratories
